{
  "source": "paper PMC12136788",
  "binders": {"B1": {"name": "9136497_9143069_760_3pUTR_ENSMUSG00000033499_ENSMUST00000091829|mouse|control|control (ssRNA)", "RNA": "GGGAGUUCUACAGUCCGACGAUCCAGAAUUCCAAUGUUUUUUUAAGUACUUCCCGAGGGUCUUCCUGGCUUUCUGGUUGAGACUCAUUUCCUCCCGUAUCGUUGUUCUCAGGCAGAGGUUCAUAUUCUGAAUGGUCCAGAGCCCAACAGAGGAUUGAGCAUCA"}, "B2": {"name": "40924096_40924216_925_3pUTR_ENSMUSG00000028423_ENSMUST00000098143|mouse|control|control (ssRNA)", "RNA": "GGGAGUUCUACAGUCCGACGAUCUCGUUGGUCUUUCUCUAAGAUUAUCCUUUGGAAUGGGGGACAUGUUGGUUUUGGGCCCUGCAUUUAUAUGCCGCUGACUCUCCUGUUUUGGUGGGUUCCUGCCUGGCCGUGGUCUGGCCCCAACAGAGGAUUGAGCAUCA"}, "B3": {"name": "chr14:89307221:89307222:+_ENSG00000165533_ENST00000346301|hu_mus|hu_hu_hu_mus_False|98_98 (ssRNA)", "RNA": "GGGAGUUCUACAGUCCGACGAUCUCCUGUUUGGUUAGUUCCAGGGAGCUUCAAAGAUGUGCCAGGGCGUGGGACCUGAGCAAUAGCAUUUUCAUCCAGGAUCAUUUCAGCAAUUCCUUCCUGGUCCACAUCAAUUUCAUCUAUCAACAGAGGAUUGAGCAUCA"}, "B4": {"name": "chr7:151048522:151048523:+_ENSG00000013374_ENST00000566856|hu_mus|motif|central (ssRNA)", "RNA": "GGGAGUUCUACAGUCCGACGAUCCUGUUUCUUAUUUAUUACGAUCUUGAUGUAAUUUUCUUGAAAUCCGAAAGUUUCAGCGGUUUGACACCUCAGGUCUCUACCAGUGACAUGCAAGCGGGUCUCCAACAAGCUUUUCUUAUCCAACAGAGGAUUGAGCAUCA"}, "B5": {"name": "chr2:29001751:29001752:+_ENSG00000213639_ENST00000296122|perfect_dup|motif|central (ssRNA)", "RNA": "GGGAGUUCUACAGUCCGACGAUCAGCCAAUAGCAAACAAAUGGUUUCCAAAGACUGCUUUCCUCUGUCCACAUAAUCUCCGGAGAAAAGAUAGUUGGCUUCUGGUGGGAAACCUCCAUAUUCAAAUAAUCUCAGUAAAUCUGUCAACAGAGGAUUGAGCAUCA"}, "B6": {"name": "chr2:160775391:160775392:-_ENSMUSG00000057133_ENSMUST00000039782|mus_hu|FALSE|FALSE (ssRNA)", "RNA": "GGGAGUUCUACAGUCCGACGAUCAAUGAGUCCAGGAGAUACUCCUGGGAUGAGAAAUGGGUUAAAAGCCACAGGACUACUAGUAGUUAUUGCAGGUUCAGACUGAUCAGAAAAUGGACCUGGACCAGGCUUGUCCUCAGCUAACAACAGAGGAUUGAGCAUCA"}, "B7": {"name": "chr18:33597908:33597909:-_ENSMUSG00000042834_ENSMUST00000171533|mus_mus|FALSE|FALSE (ssRNA)", "RNA": "GGGAGUUCUACAGUCCGACGAUCUACAUCAAAAGAGUACAUGGGUAAAAUAUAGAUAUACAGACAAUUGAUGAACAUAAACUACUAGGCUUGUUACAUCUAAAUGAAGAAAAAAAAAAACCGUGGGGGGGACUCUCAGCCUCUCAACAGAGGAUUGAGCAUCA"}, "B8": {"name": "chr1:38489269:38489270:+_ENSG00000183520_ENST00000537711|hu_hu|FALSE|FALSE (ssRNA)", "RNA": "GGGAGUUCUACAGUCCGACGAUCUUUGAAGUUACUAGAAAACGACAACAGAUUUUUGAUACAGAAUGACAAGGCUUAUCUAUAACACGUCAACGUUUUCGACGACUCUGAAAUUUAUAAAUAGCUGGGGAGUUCACCGUUUCUCAACAGAGGAUUGAGCAUCA"}, "B9": {"name": "chr2:160775391:160775392:-_ENSMUSG00000057133_ENSMUST00000039782|mus_hu|motif|central (ssRNA)", "RNA": "B6 RNA with U77G, A78G, U80G, A81G"}, "B10": {"name": "chr18:33597908:33597909:-_ENSMUSG00000042834_ENSMUST00000171533|mus_mus|motif|central (ssRNA)", "RNA": "B7 RNA with U82G, A83G, U85G, A86G"}, "B11": {"name": "chr3:35977374:35977375:+_ENSMUSG00000027710_ENSMUST00000011492|mus_hu|motif|central (ssRNA)", "RNA": "GGGAGUUCUACAGUCCGACGAUCCACAGGUAUCUUGGUGUUUUCAAAAUGGACUUCACAAGUGUUGGAGCCCCGAAUGCCGGAUUUAUCUUCGGGUUUCCCAUUAGUGACUCCACCAAAGUCUCUUUCUACUAUGAAUGCUGUCAACAGAGGAUUGAGCAUCA"}, "B12": {"name": "chr2:24917620:24917621:+_ENSMUSG00000006476_ENSMUST00000102931|mus_mus|motif|central (ssRNA)", "RNA": "GGGAGUUCUACAGUCCGACGAUCAGUAAUGCUGCUUCCCUUCAAAUUGUUUCAGGGGUGUAAAAAAAUUGCACUUAUUUCGGUGAACCCCAUGGAGGGGAUCCCCAAUGCUGCUGCCUCCAGGCGAGGCAUGACAGGUCAAUGCAACAGAGGAUUGAGCAUCA"}, "B13": {"name": "chr5:10264850:10264851:+_ENSG00000150753_ENST00000503026|hu_hu|FALSE|FALSE (ssRNA)", "RNA": "GGGAGUUCUACAGUCCGACGAUCUUCUCAAUGUCUUCAUUCUUCAGAUUCUCCAGGCUUACGAAUGUCAUCAAUCUUCAAAAUCAUUCUAACCAUUUGUGUUGCAAGAGAUAUCUGUUGCUUUUUGCCAAUCAAGGUUUCUAUCAACAGAGGAUUGAGCAUCA"}, "B14": {"name": "chr6:13786029:13786030:-_ENSMUSG00000048216_ENSMUST00000115492|mus_mus|FALSE|FALSE (ssRNA)", "RNA": "GGGAGUUCUACAGUCCGACGAUCAAAAACUCUCCAAUAGCAGGCCACCAGGUAGGGACCCCACAAGGUUAGGAAGAGGAAAGUCAUUAUAUAAAACAUUCUGCUGAUUCUUUUCUCCAUUUUGAACUCAUCCAAGACCAAUAGCAACAGAGGAUUGAGCAUCA"}, "B15": {"name": "chr2:166767530:166767531:+_ENSMUSG00000002718_ENSMUST00000002790|mus_mus|FALSE|FALSE (ssRNA)", "RNA": "GGGAGUUCUACAGUCCGACGAUCAAAUAUUUCUUGUAAUGCUAGUGCCCCAUACUUAAUGCAAUAUAAGUUAAUAAACACUAAGAAACUCUUGAUAAACUUGGUGGUCUUGGAGUUUUGCAGUCUCUGGAAUAGUAGAAUGAACAACAGAGGAUUGAGCAUCA"}, "B16": {"name": "chr4:34514055:34514056:+_ENSMUSG00000028291_ENSMUST00000084299|mus_mus|motif|central (ssRNA)", "RNA": "GGGAGUUCUACAGUCCGACGAUCCUGGGGAGGAGGUGCAGCAAUAAACAUUUGUUAAAAAGACUGAUAGAAUAAAUAAAACGGCCAAAAAAUAAUAAAGAAAAUCAUAUAAACCCAUUCUGAAACCCCAAGAAAAGUCCUGAACAACAGAGGAUUGAGCAUCA"}, "B17": {"name": "chr12:75046761:75046762:+_ENSMUSG00000021109_ENSMUST00000021530|mus_mus|FALSE|FALSE (ssRNA)", "RNA": "GGGAGUUCUACAGUCCGACGAUCAUAUAGAAAAUAUAAAUAGACUGCUGAGCCACCAGUGUCCAAAAAUAACCAACAGAAACAAAAACCCAACAAACAACAACAACUGAACAAAAACAUUAACAAUCAAAAGGAAUGAGAUUACAACAGAGGAUUGAGCAUCA"}, "B18": {"name": "85396044_85398007_762_3pUTR_ENSMUSG00000021549_ENSMUST00000109552|mouse|control|control (ssRNA)", "RNA": "GGGAGUUCUACAGUCCGACGAUCCACCAAUGUAGUAAUCACCACACAUAGCAAUAAUCCUAAAAUGAUUGACAACAUUUGUCUGACUAAGGAAUGAAAGUACAAAGGACCCCGGCCUCCGAUCACUCUCUCUUAUAAGAUAGCCAACAGAGGAUUGAGCAUCA"}, "B19": {"name": "chr4:34514055:34514056:+_ENSMUSG00000028291_ENSMUST00000084299|mus_mus|FALSE|FALSE (ssRNA)", "RNA": "B16 RNA with G82U, G83A"}, "B20": {"name": "chr9:115598534:115598535:+_ENSG00000148158_ENST00000374232|hu_mus|motif|central (ssRNA)", "RNA": "GGGAGUUCUACAGUCCGACGAUCCAGCUUAUAGCCUCCGGUGACGUGCUUGACUGACUCACCCACUCUGCUCAGCAAUGCGGUCCCUUGCUUCUUGUAGGCAUUCAGGUCCUUAGCAGUGAGGAACACAUUGAAGUGUUCAUUCAACAGAGGAUUGAGCAUCA"}, "B21": {"name": "chr8:41682716:41682717:-_ENSMUSG00000039431_ENSMUST00000048898|mus_hu|motif|central (ssRNA)", "RNA": "GGGAGUUCUACAGUCCGACGAUCCACAUCGCUGAGCUGCCAGUAAUGAUUAGGGAGGCCCAUCCGCGUGUAUUCUUCACGGAGAUCGAUCAGCACCCAGCCUUGCUCUCUUUCUUCUUUAUCCAGCAUGGGGUUGAAUGAAAACAACAGAGGAUUGAGCAUCA"}, "B22": {"name": "34871406_34871526_3634_3pUTR_ENSMUSG00000037503_ENSMUST00000047534|mouse|control|control (ssRNA)", "RNA": "GGGAGUUCUACAGUCCGACGAUCAUGGUGGUGGGUUUGCUUCUCCAGAGUCAAGGAGCUUACAGUUUCCAAUACUCCACAACUCUAAACUGCAAGCAGCAGCAGCCGAGGAAGGAAGGCCCCUAGCCUCAGGGACGGCAGCAGCAACAGAGGAUUGAGCAUCA"}},
  "note": "Numbering of substitutions follows the chain as printed. Over roughly 24,000 sequences, “enrichment r” has its median near 0.99; the highest 2% begin near 3.7. This excerpt belongs to a sample that is enriched for the highest values.",
  "data": [
    {"biological_target": "T1, UNK ZnF1-3 (human, UniProt Q9C0B0 31-174)", "T1 sequence": "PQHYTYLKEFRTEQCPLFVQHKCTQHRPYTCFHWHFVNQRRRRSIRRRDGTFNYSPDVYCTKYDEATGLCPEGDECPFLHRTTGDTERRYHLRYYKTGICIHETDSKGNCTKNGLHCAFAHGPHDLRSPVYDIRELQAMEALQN", "assay": "nsRBNS (natural sequence RNA bind-n-seq); RBNS binding buffer (assumed for nsRBNS): 25 mM Tris pH 7.5, 150 mM KCl, 3 mM MgCl2, 0.01% Triton X-100, 500 ug/ml BSA, 20 U/ml SUPERase-In, 4 C; UNK is unkempt and MSI1 is Musashi-1; names of the RNAs are library labels; protein concentration not given here; high values mean tight binding", "units": {"binding signal": "enrichment R"}, "values": [
      {"binder": "B1", "binding signal": 0.744},
      {"binder": "B2", "binding signal": 0.527},
      {"binder": "B3", "binding signal": 0.79},
      {"binder": "B4", "binding signal": 0.692},
      {"binder": "B5", "binding signal": 1.36},
      {"binder": "B6", "binding signal": 0.911},
      {"binder": "B7", "binding signal": 7.83},
      {"binder": "B8", "binding signal": 1.2},
      {"binder": "B9", "binding signal": 1.1},
      {"binder": "B10", "binding signal": 6.83},
      {"binder": "B11", "binding signal": 0.637},
      {"binder": "B12", "binding signal": 1.02},
      {"binder": "B13", "binding signal": 0.579},
      {"binder": "B14", "binding signal": 1.71},
      {"binder": "B15", "binding signal": 1.05},
      {"binder": "B16", "binding signal": 15.2},
      {"binder": "B17", "binding signal": 3.57},
      {"binder": "B18", "binding signal": 0.49},
      {"binder": "B19", "binding signal": 8.55},
      {"binder": "B20", "binding signal": 0.691},
      {"binder": "B21", "binding signal": 1.07},
      {"binder": "B22", "binding signal": 1.48}
    ]}
  ]
}
